According to PubChem BioAssay (Tox21):
“And” between values parts separate entries of the source, which are not always exact repeats. Equal values may be shown once. Records with an inconclusive call do not appear. The source holds several records for some structures; these can differ, active in one and inactive in another. The source made the active and inactive calls. Unless noted, calls follow the shape of the dose curve; as a rule, active = well fitted curve in the direction sought with a large enough effect in the repeat runs; inconclusive = weak or mixed curves; inactive = no such curve, though single readings can be large; an effect the other way counts as inactive or inconclusive.

Legend:
[1] = A CellTox Green Cytotoxicity Assay to monitor cytotoxicity in HEK293 cells - 32 hour (AID 1224881); also: nearly all actives have a fitted effect of over 40% in size
Method in brief: (§1)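 Real-time, in one plate: 600 HEK293 cells/well with dead-cell DNA dye, pinned compound after 5 h, 37 C incubation over 40 h; viable cells give no appreciable fluorescence.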

[2] = A CellTox Green Cytotoxicity Assay to monitor cytotoxicity in HepG2 cells - 32 hour (AID 1224883); also: nearly all actives have a fitted effect of over 50% in size
Method in brief: (§2)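 Cytotoxicity was tracked as dead-cell DNA fluorescence in HepG2 cells treated with test compounds at 37 C; each time-point value comes from one kinetic series spanning 0, 8, 16, 24, 32 and 40 h.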

[3] = A CellTox Green Cytotoxicity Assay to monitor cytotoxicity in HEK293 cells - 8 hour (AID 1224884); also: nearly all actives have a fitted effect of over 35% in size
Method in brief: as §1

[4] = qHTS RealTime-Glo MT Cell Viability Assay in HepG2 cells - 16 hour (AID 1224885); also: nearly all actives have a fitted effect of over 50% in size
Method in brief: (§3)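 qHTS, HepG2, 600 cells/well, RealTime-Glo (NanoLuc + prosubstrate) added with cells; 5 h preincubation; DMSO compound addition; 37 C; luminescence at 0/8/16/24/32/40 h.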

[5] = qHTS RealTime-Glo MT Cell Viability Assay in HEK293 cells - 8 hour (AID 1224887); also: top concentration of the series differs between compounds; nearly all actives have a fitted effect of over 50% in size
Method in brief: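 Kinetic, non-lysing viability readout. Seed HEK293 (600/well) with reagent, incubate 5 h at 37 C/5% CO2, pin 23 nL compound in DMSO, incubate at 37 C, read luminescence at 0, 8, 16, 24, 32, 40 h.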

[6] = A CellTox Green Cytotoxicity Assay to monitor cytotoxicity in HEK293 cells - 16 hour (AID 1224888); also: nearly all actives have a fitted effect of over 35% in size
Method in brief: as §1

[7] = qHTS RealTime-Glo MT Cell Viability Assay in HepG2 cells - 0 hour (AID 1224889); also: nearly all actives have a fitted effect of over 50% in size
Method in brief: as §3

[8] = A CellTox Green Cytotoxicity Assay to monitor cytotoxicity in HepG2 cells - 8 hour (AID 1224890); also: nearly all actives have a fitted effect of over 45% in size
Method in brief: as §2

[9] = qHTS assay to identify small molecule antagonists of the estrogen receptor alpha (ER-alpha) signaling pathway using the BG1 cell line in the presence of 0.1 nM 17-beta-estradiol - cell viability counter screen (AID 1259241); also: nearly all actives have a fitted effect of over 40% in size
Method in brief: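 Estradiol-stimulated (0.1 nM) VM7Luc4E2 cells exposed to compounds 22 hr; viability measured by fluorescence of cleaved CellTiter-Fluor substrate after 30 min.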

[10] = qHTS assay to identify small molecule antagonists of the androgen receptor (AR) signaling pathway using the MDA cell line in the presence of 0.5 nM R1881 - cell viability counter screen (AID 1259242); also: nearly all actives have a fitted effect of over 45% in size
Method in brief: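 Cells seeded at 3,000/well and allowed 5 hr at 37C, 0% CO2 before compound transfer and R1881 (0.5 nM final) addition; 16 hr later, live-cell protease fluorescence indicated cytotoxicity.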

[11] = target: Estrogen receptor (Homo sapiens) (UniProt P03372); assay: qHTS assay to identify small molecule antagonists of the estrogen receptor alpha (ER-alpha) signaling pathway using the BG1 cell line in the presence of 0.1 nM 17-beta-estradiol (AID 1259244); also: nearly all actives have a fitted effect of over 50% in size
Sequence of Estrogen receptor (Homo sapiens) (P03372 whole entry, looked up): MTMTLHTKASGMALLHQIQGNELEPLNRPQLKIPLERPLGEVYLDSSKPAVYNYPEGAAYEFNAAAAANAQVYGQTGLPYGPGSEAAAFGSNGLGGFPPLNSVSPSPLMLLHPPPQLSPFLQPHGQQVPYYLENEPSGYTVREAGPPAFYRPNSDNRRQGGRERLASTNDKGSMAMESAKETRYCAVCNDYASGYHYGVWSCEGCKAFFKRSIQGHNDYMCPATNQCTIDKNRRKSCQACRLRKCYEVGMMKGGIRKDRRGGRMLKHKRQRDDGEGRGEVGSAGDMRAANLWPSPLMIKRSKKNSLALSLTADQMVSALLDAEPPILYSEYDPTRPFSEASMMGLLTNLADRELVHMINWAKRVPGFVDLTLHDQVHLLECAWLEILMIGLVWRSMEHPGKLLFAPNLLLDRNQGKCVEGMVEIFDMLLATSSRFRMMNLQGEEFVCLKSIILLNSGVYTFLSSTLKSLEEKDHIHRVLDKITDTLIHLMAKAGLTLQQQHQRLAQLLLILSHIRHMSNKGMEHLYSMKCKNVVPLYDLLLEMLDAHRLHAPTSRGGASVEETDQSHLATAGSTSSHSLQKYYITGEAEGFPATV
Method in brief: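 Luciferase signal from VM7Luc4E2 ERE-reporter cells, co-dosed with test compound and 0.1 nM final 17beta-estradiol for 22 h, read with ONE-Glo.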

[12] = qHTS assay to identify small molecule phospholipidosis (PLD) inducers (AID 1259344; active = well fitted curve in the direction sought with a large enough effect; an effect the other way counts as inactive or inconclusive)
Method in brief: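 Read-out is LipidTOX Red fluorescence (ex 595/em 615) imaged in HepG2 cells after 24 h compound exposure at 37 C, with Hoechst nuclear counterstain (ex 352/em 461) allowing per-cell normalisation.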

[13] = qHTS assay to identify small molecule HDAC inhibitors (AID 1259364);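 also: wild-type HCT-116 cells with endogenous class I/II HDAC activity; top concentration of the series differs between compounds; nearly all actives have a fitted effect of over 45% in size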
Method in brief: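 HCT-116 wt cells, 1,500/well, overnight attach. Compounds (DMSO) 2 h, 37 °C. HDAC-Glo I/II, 30 min RT. Luminescence.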

[14] = qHTS assay to identify small molecule HDAC inhibitors - cell viability counter screen (AID 1259365)
Method in brief: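 After overnight seeding at 1,500 cells per well, wild-type HCT-116 cultures took up compounds in DMSO for 2hr at 37 C. Viable cell content came from luminescence with CellTiter-Glo.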

[15] = qHTS assay to identify small molecule agonists of the sonic hedgehog signaling (Shh) pathway - cell viability counter screen (AID 1259366); also: nearly all actives have a fitted effect of over 50% in size; also: potency is read from the fitted curve at half-maximal effect
Method in brief: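 Same-well cytotoxicity read. Gli1-Luc reporter 3T3 cells; compounds 24hr, 37C/5% CO2; CellTiter-Fluor fluorescence.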

[16] = qHTS assay to identify small molecule antagonists of the sonic hedgehog signaling (Shh) pathway - cell viability counter screen (AID 1259367); also: nearly all actives have a fitted effect of over 55% in size
Method in brief: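 Fluorescence read-out (CellTiter-Fluor, 1 hr at 37C) taken after 23 hr compound treatment of 3T3 Gli1-Luc cells stimulated with conditioned medium. Cells were seeded at 2,000 per well and pre-incubated 4 hr.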

[17] = qHTS assay to identify small molecule agonists of the sonic hedgehog signaling (Shh) pathway (AID 1259368; calls by dose curve;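 also: NIH/3T3-derived 3T3Gli1-Luc cells carrying a stable Gli1-driven firefly luciferase reporter; series mostly up to about 92 µM; nearly all actives have a fitted effect of over 15% in size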)
Method in brief: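 Following a 24 hr incubation with DMSO-dissolved compounds at 37 C, 5% CO2, Gli1-Luc NIH/3T3-derived cells received luciferase reagent for 30 min at room temperature prior to luminescence measurement.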

[18] = A CellTox Green Cytotoxicity Assay to monitor cytotoxicity in HepG2 cells - 0 hour (AID 1224882); also: nearly all actives have a fitted effect of over 35% in size
Method in brief: as §2

[19] = qHTS RealTime-Glo MT Cell Viability Assay in HEK293 cells - 24 hour (AID 1224886)
Method in brief: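 Assay medium contained NanoLuc luciferase plus cell-permeant prosubstrate, added with HEK293 cells at 600 cells/well. After 5 h at 37 C/5% CO2 compounds were added; plates stayed at 37 C for 40 h with serial luminescence reads.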

[20] = target: Androgen receptor (Homo sapiens) (UniProt P10275); assay: qHTS assay to identify small molecule antagonists of the androgen receptor (AR) signaling pathway using the MDA cell line in the presence of 0.5 nM R1881 (AID 1259243); also: nearly all actives have a fitted effect of over 50% in size; also: potency is read from the fitted curve at half-maximal effect
Sequence of Androgen receptor (Homo sapiens) (P10275 whole entry, looked up): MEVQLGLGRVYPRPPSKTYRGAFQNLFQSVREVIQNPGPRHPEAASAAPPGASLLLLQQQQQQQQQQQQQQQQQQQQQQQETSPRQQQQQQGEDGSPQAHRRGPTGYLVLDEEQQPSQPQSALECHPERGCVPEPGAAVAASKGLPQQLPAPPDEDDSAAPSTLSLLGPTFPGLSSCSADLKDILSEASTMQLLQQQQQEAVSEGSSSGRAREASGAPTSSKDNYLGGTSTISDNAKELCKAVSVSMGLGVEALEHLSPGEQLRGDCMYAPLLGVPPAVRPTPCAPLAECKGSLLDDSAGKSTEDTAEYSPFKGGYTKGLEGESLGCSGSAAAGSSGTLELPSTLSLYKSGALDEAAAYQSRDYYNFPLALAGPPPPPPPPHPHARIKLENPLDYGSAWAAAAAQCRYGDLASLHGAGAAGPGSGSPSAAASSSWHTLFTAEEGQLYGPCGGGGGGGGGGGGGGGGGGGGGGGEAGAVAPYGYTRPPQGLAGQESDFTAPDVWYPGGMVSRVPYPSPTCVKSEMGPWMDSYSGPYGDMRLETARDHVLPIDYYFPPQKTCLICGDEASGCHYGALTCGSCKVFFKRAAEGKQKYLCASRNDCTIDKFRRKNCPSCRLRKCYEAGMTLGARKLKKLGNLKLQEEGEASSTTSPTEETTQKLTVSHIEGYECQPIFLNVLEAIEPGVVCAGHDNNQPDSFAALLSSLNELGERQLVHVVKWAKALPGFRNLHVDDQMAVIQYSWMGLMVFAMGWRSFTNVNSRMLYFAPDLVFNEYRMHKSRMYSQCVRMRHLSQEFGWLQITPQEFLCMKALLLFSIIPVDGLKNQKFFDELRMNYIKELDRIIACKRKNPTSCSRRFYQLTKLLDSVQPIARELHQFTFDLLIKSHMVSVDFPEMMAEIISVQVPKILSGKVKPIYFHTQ
Method in brief: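 Luminescence from an AR/GR-responsive MMTV-luciferase construct in MDA-kb2 breast carcinoma cells, read 30 min after ONE-Glo, following 16 hr co-treatment with compounds and 0.5 nM R1881.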
% is scaled to controls: 0 for no effect and ±100 for the full control effect.

CCCCC(CC)COC(=O)c1ccccc1O (stereo unspecified)
inactive: Potency [1] | Potency [2] | Potency [3] | Potency [4] | Potency [5] | Potency [6] | Potency [7] | Potency [8] | outcome [9] | Potency [10] | outcome [11] | Potency [12] | Potency [13] | outcome [14] | Potency [15] | Potency [16] | outcome [17]

O=C(O)CCCc1ccccc1
inactive: Potency [1] | Potency [2] | Potency [3] | Potency [4] | Potency [5] | Potency [7] | outcome [9] | Potency [10] | Potency [12] | Potency [13] | outcome [14] | Potency [15] | Potency [16] | outcome [17]

C[N+](C)(C)CCCCCC[N+](C)(C)C
inactive: Potency [18] | Potency [2] | Potency [3] | Potency [4] | Potency [19] | Potency [5] | Potency [6] | Potency [7] | outcome [9] | Potency [10] | Potency [12] | Potency [13] | outcome [14] | Potency [15] | Potency [16] | outcome [17]

Cc1nc2c([nH]1)c(=O)n(C)c(=O)n2Cc1ccco1
inactive: Potency [18] | Potency [2] | Potency [3] | Potency [4] | Potency [19] | Potency [5] | Potency [6] | Potency [7] | Potency [8] | outcome [9] | Potency [10] | outcome [11] | Potency [12] | Potency [13] | outcome [14] | Potency [15] | outcome [17]

COc1ccccc1OCC(O)CN1CCN(CC(=O)Nc2c(C)cccc2C)CC1 (stereo unspecified)
inactive: Potency [1] | Potency [2] | Potency [3] | Potency [4] | Potency [5] | Potency [6] | Potency [7] | outcome [9] | Potency [10] | outcome [11] | Potency [12] | Potency [13] | outcome [14] | Potency [15] | Potency [16] | outcome [17]

CCCCCSCCCCC
inactive: Potency [1] | Potency [2] | Potency [3] | Potency [4] | Potency [5] | Potency [7] | Potency [8] | outcome [9] | Potency [10] | outcome [11] | outcome [14] | Potency [15] | Potency [16] | outcome [17]

COc1cc(C(=O)N2CCCCCCC2)cc(OC)c1OC
inactive: Potency [18] | Potency [2] | Potency [3] | Potency [4] | Potency [19] | Potency [5] | Potency [6] | Potency [7] | Potency [8] | outcome [9] | Potency [10] | outcome [11] | Potency [12] | Potency [13] | outcome [14] | Potency [15] | Potency [16] | outcome [17]

NCCc1cnc[nH]1
inactive: Potency [1] | Potency [2] | Potency [3] | Potency [19] | Potency [5] | Potency [6] | outcome [9] | Potency [10] | Potency [12] | Potency [13] | outcome [14] | Potency [15] | Potency [16] | outcome [17]

CN1CCCC1
inactive: Potency [1] | Potency [2] | Potency [4] | Potency [19] | Potency [6] | Potency [7] | Potency [8] | outcome [9] | Potency [10] | outcome [11] | Potency [13] | outcome [14] | Potency [15] | Potency [16] | outcome [17]

CCOC(=O)c1ccc(C)cc1
inactive: Potency [18] | Potency [2] | Potency [3] | Potency [4] | Potency [19] | Potency [5] | Potency [7] | Potency [8] | outcome [9] | Potency [10] | outcome [11] | Potency [13] | outcome [14] | Potency [15] | Potency [16]

CCc1ccc(O)c(OC)c1
inactive: Potency [18] | Potency [2] | Potency [3] | Potency [4] | Potency [5] | Potency [6] | Potency [7] | Potency [8] | outcome [9] | Potency [10] | outcome [14] | Potency [15] | Potency [16]

c1ccc([C@H]2CN3CCSC3=N2)cc1
inactive: Potency [2] | Potency [3] | Potency [4] | Potency [19] | Potency [5] | Potency [6] | Potency [8] | outcome [9] | Potency [10] | outcome [11] | Potency [12] | Potency [13] | outcome [14] | Potency [16] | outcome [17]

O=C1CC2CC1C1CCCC21 (stereo unspecified)
inactive: Potency [18] | Potency [2] | Potency [4] | Potency [5] | Potency [7] | Potency [8] | outcome [9] | Potency [10] | Potency [20] | outcome [11] | outcome [14] | Potency [15] | Potency [16] | outcome [17]

CC(NC(CCc1ccccc1)C(=O)O)C(=O)N1C(=O)N(C)CC1C(=O)O (stereo unspecified)
inactive: Potency [2] | Potency [3] | Potency [4] | Potency [19] | Potency [5] | Potency [6] | Potency [8] | outcome [9] | Potency [10] | Potency [20] | Potency [13] | outcome [14] | Potency [15] | Potency [16] | outcome [17]

CCC(C)S (stereo unspecified)
inactive: cytotoxicity increase [2] 1.17% [at 2.72 µM] | cytotoxicity increase [3] 0.141% [at 2.72 µM] | activity change, negative = cytotoxic [4] -0.5% [at 2.72 µM] | activity change, negative = cytotoxicity [19] 1.35% [at 2.72 µM] | activity change, negative = cytotoxicity [5] 2.1% [at 2.72 µM] | activity change [6] 1.7% [at 2.72 µM, stronger effect = higher value] | activity change, negative = cytotoxicity [7] 5.41% [at 2.72 µM] | cytotoxicity increase [8] -0.336% [at 2.72 µM] | activity change, negative = cytotoxicity [9] 5.76% [at 3.27 µM] | viability change, negative = cytotoxic [10] 1.28% [at 3.26 µM] | activity change, negative = cytotoxicity [14] 1.61% [at 3.27 µM] | viability change, negative = cytotoxic [15] 3.35% [at 3.27 µM] | viability change, negative = cytotoxic [16] 3.76% [at 3.27 µM] | activity change [17] -0.25% [at 3.27 µM]

CC(C)(c1ccc(O)cc1)c1ccc(O)cc1
inactive: Potency [18] | Potency [2] | Potency [3] | Potency [5] | Potency [6] | Potency [8] | outcome [9] | Potency [10] | Potency [12] | Potency [13] | outcome [14] | outcome [17]
inactive and 12.4 µM (active): Potency [15]
active: Potency [20] 9.58 µM and 6.98 µM
